Cruzain inh Det = inhibitors of Trypanosoma cruzi cruzain with detergent | P25779 | purified cruzain, Z-FR-AMC fluorescence, 0.01% Triton | Potency, µM, hits mostly inhibitors | 200,000 tested, 0.43% active | AID 1478; also: nearly all actives have a fitted effect of over 40% in size
Target sequence (P25779 123-467 limits assumed): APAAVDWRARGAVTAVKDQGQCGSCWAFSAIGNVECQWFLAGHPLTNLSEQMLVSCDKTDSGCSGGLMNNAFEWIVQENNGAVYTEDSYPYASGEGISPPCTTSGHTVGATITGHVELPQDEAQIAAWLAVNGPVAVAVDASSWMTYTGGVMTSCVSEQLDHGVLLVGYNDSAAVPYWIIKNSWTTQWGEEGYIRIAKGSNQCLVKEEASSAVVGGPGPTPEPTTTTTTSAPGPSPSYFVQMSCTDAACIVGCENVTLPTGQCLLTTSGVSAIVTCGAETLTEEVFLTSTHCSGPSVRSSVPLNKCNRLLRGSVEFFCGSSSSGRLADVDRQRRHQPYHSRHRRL
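Cysteine protease activity tested under reducing, mildly acidic conditions (100 mM sodium acetate pH 5.5, 5 mM DTT) plus 0.01% Triton X-100. Cruzain 1.5 nM; substrate Z-FR-AMC 2 uM; 15 min compound preincubation at room temperature.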
Cruzain inh noDet = blocks cruzain activity in detergent-free assay | purified cruzain, Z-FR-AMC fluorescence, no detergent | Potency, µM, actives largely listed as inhibitors | 200,000 tested, 2.3% active; also: nearly all actives have a fitted effect of over 40% in size
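Detergent-free condition (0.00005% Triton X-100) in acetate buffer pH 5.5 with DTT. 1.5 nM enzyme and compound were pre-mixed 15 min, then 2 uM Z-FR-AMC substrate added; reaction progress from fluorescence change between first and third reads (60 s).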
Of the large screens only hits and unclear results are named; the others gave an inactive call. Most compounds without a hit are left out; they make up all but 2.4% or so of the library. Calls follow the shape of the dose curve; as a rule, active = well fitted curve in the direction sought with a large enough effect; inconclusive = small, poorly fitted or top-dose-only effect, or another doubt; inactive = no such curve, though single readings can be large; an effect the other way counts as inactive or inconclusive.

CCCn1ccc2c(OCC(=O)Nc3cc(C)ccc3C)cccc2c1=O	none
CCN(C(=O)CSc1nc(-c2ccc(C(C)C)cc2)no1)c1ccccc1	none
C#CCn1c(=NC(=O)c2ccc(S(=O)(=O)N3CCc4ccccc4C3)cc2)sc2cc(S(N)(=O)=O)ccc21	Cruzain inh noDet 10µM
O=C(CSc1ncc2c(n1)-c1ccc(Cl)cc1N(Cc1ccccc1)S2(=O)=O)Nc1ccc(F)c(F)c1	none
COc1ccccc1Nc1nc(-c2sc(NC(=O)CC(C)C)nc2C)cs1	Cruzain inh noDet inconclusive
N#Cc1c2c(c(-c3ccco3)[nH]c1=O)CCCC2	none
c1ccc(C(c2cccc3c2ccc2ccccc23)[C@H](c2ccccc2)c2cccc3c2ccc2ccccc23)cc1 (stereo not given in full)	Cruzain inh noDet 4µM
CC1CCC/C(=N\NC(=S)Nc2ccccc2)C1 (stereo not given)	Cruzain inh Det 14µM
Cc1ccc(N2C(=O)CS(=O)(=O)C23C(=O)N(Cc2ccccc2F)c2ccccc23)cc1Cl (stereo not given)	Cruzain inh noDet 1.26µM
Cc1c(C(=O)N(Cc2ccccc2F)C2CCS(=O)(=O)C2)oc2ccccc12 (stereo not given)	none
CC(C)Oc1ccc(C(=O)NCC(c2ccc(N(C)C)cc2)N2CCc3ccccc32)cc1 (stereo not given)	Cruzain inh noDet inconclusive
COc1ccccc1CNC(=O)C1CCCN(c2nc3ccccc3n3cccc23)C1 (stereo not given)	none
Cc1ccc(S(=O)(=O)Nc2ccc3c(c2)CCCN3C(=O)c2cccs2)cc1	none
Cc1ccc(-n2ncc3c(=O)[nH]c(SCC(=O)N4CCN(c5ccccc5)CC4)nc32)cc1	Cruzain inh noDet 25µM
CCCNC(=O)Cn1nc(C)c2c(C)n(-c3ccccc3)nc2c1=O	none
O=S(=O)(c1ccc(Cl)cc1)c1nnn2c1nc(NC1CCCCC1)c1sccc12	none
Cc1ccc(C(=O)COC(=O)CNC(=O)c2ccc(N3C(=O)c4ccccc4C3=O)cc2)cc1C	none
Cc1ccccc1Nc1c(-c2cc(Br)ccc2F)nc2ccccn12	none
CCNc1oc(-c2cccc3ccccc23)nc1C#N	none
Cc1c(C(=O)N(C)C)sc2c1c(=O)n(-c1ccc(Cl)c(Cl)c1)c(=O)n2Cc1ccc(F)cc1	none
COc1ccc(C(=O)Nc2ccc3nc(SCC(=O)N4CCc5ccccc54)sc3c2)cc1	none
COC(=O)c1c(NC(=O)c2ccc(N(C)S(=O)(=O)c3ccc(C)cc3)cc2)sc2c1CCCC2	Cruzain inh noDet 3.98µM
O=C(COC(=O)CSc1cccc2cccc(Cl)c12)Nc1ncc(C(F)(F)F)cc1Cl	Cruzain inh Det inconclusive, Cruzain inh noDet 25µM
CCCNC(=O)C1CCC(Cn2c(=O)c3sccc3n(CC(=O)N(CC)CC)c2=O)CC1 (stereo not given)	none
COc1cccc(N2CCN(C3C(=O)c4ccccc4N3C(C)=O)CC2)c1 (stereo not given)	none
Cc1cccc(N2CCN(c3ccc(C(=O)O)cc3NC(=O)c3cccc(Cl)c3)CC2C)c1 (stereo not given)	Cruzain inh Det inconclusive
CCN(CC)C(=O)c1cc(-c2ccc(Cl)cc2)on1	none
O=C(Nc1cccc(Cl)c1)Nc1nc(-c2ccc(Cl)cc2)cs1	Cruzain inh noDet 10µM
O=C1CC(N(CCc2ccccc2)C(=S)Nc2ccccc2)C(=O)N1c1ccccc1 (stereo not given)	none
Cc1cc(C)n2nc(-c3ccc(F)cc3)nc2n1	none
COC(=O)c1c(C)oc2ccc(N(C(=O)Oc3ccccc3)S(=O)(=O)c3ccc(Cl)c([N+](=O)[O-])c3)cc12	Cruzain inh noDet 7.9µM
CCOc1ccc(NC(=O)[C@@H](c2ccccc2)N2Cc3ccccc3C2=O)cc1	none
Cc1ccc(NC(=O)c2cc(C(=O)c3cc(Cl)ccc3O)cn(-c3ccc(C)cc3)c2=O)cc1	Cruzain inh noDet 5µM
Cn1nnc(C(O)CNCc2cccs2)n1 (stereo not given)	none
Cc1ccc(-c2nc3n(n2)C(=O)CC(c2ccc(Cl)cc2)S3)cc1 (stereo not given)	none
COc1ccc(C(=O)c2cnc3ccc(C)cc3c2S(=O)(=O)c2ccccc2)cc1	Cruzain inh noDet inconclusive
COc1cccc([C@@H]2Oc3ccc(OC)cc3C[C@H]2OC(=O)N[C@H](C)C2CCCCC2)c1	none
O=S(=O)(c1ccc(Cl)cc1)N1CCN(c2nc(-c3cccs3)nc3ccccc23)CC1	Cruzain inh noDet 10µM
O=C(CSc1nc2ccc(NC(=O)CSc3nnnn3Cc3ccccc3)cc2s1)Nc1ccccc1	Cruzain inh noDet 10µM
CCN(CC)C(=O)c1sc2nc(-c3cccs3)cc(-c3ccc(Cl)cc3)c2c1N	Cruzain inh noDet 32µM
Cc1ccc2c(CC(=O)Nc3ccc(S(=O)(=O)N4CCCCC4C)cc3)coc2c1 (stereo not given)	Cruzain inh noDet 25µM
Cc1ccc(CNc2nc3ccccc3n3nnnc23)cc1	Cruzain inh noDet 32µM
